Results taken from PubChem BioAssay (NCATS).
Results filed as inconclusive are left out. Active and inactive are the calls of the source. Calls come from the whole dose curve; as a rule, active = well fitted curve in the direction sought with a large enough effect; inconclusive = small, poorly fitted or top-dose-only effect, or another doubt; inactive = no such curve, though single readings can be large; an effect the other way counts as inactive or inconclusive.

Key:
[1] = HPAF-II Cancer Cell Toxicity qHTS against the NCATS CANVASS Library (AID 1347346); note: nearly all actives have a fitted effect of over 55% in size
How it was run: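 1000 HPAF-II cells/well; 4 h pre-incubation; 11-pnt compound titration; 72 h, 37 degrees C/5% CO2; CellTiter-Glo, 15 min RT; luminescence read.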

[2] = HPAF-II 24hr Apoptosis Induction qHTS against the NCATS CANVASS Library (AID 1347356)
How it was run: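 500 HPAF-II cells/well; compounds in 11-pnt qHTS; 24 h, 37 C/5% CO2; Caspase-Glo 3/7 added, 15 min RT dark; luminescence read. Doxorubicin control.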

[3] = UWB1.289 Cancer Cell Toxicity qHTS against the NCATS CANVASS Library (AID 1347347); note: nearly all actives have a fitted effect of over 60% in size
How it was run: (§1)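 Cells were seeded at 1000 per well, allowed 4 h at 37 degrees C/5% CO2, then pin-treated with an 11-point compound series. After 72 h, viability was read as CellTiter-Glo luminescence following 15min at room temperature.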

[4] = OV-SAHO Cancer Cell Toxicity qHTS against the NCATS CANVASS Library (AID 1347348); note: nearly all actives have a fitted effect of over 55% in size
Source text: Natural products and their derivatives continue to be wellsprings of nascent therapeutic potential. However, many laboratories have limited resources for biological evaluation, leaving their previously isolated or synthesized compounds largely or completely untested. To address this issue, the Canvass library of natural products was assembled (https://tripod.nih.gov/canvass), in collaboration with academic and industry researchers, for quantitative high-throughput screening (qHTS) across a diverse set of cell-based and biochemical assays. The pure (>85% purity by liquid chromatography/mass spectrometry [LC/MS]) Canvass library of 346 natural products were submitted by 45 academic laboratories and companies around the world. […] The library was formatted into 1536-well plates and evaluated in 50 qHTS (in an 11-pnt concentration series) bioassays with broad scope of disease-relevant mechanisms. The resulting data set from 50 different assays was then systematically analyzed to identify overall trends and specific natural products with interesting biological activities. […]
Cancer Cell Toxicity protocol for cell lines COV-362, OV-KATE, OV-SAHO, UWB1.289, UWB1.289-WTBRCA1, HEK-293, HPAF-II, Panc-1005, SW1088, or U-118MG. […] Luminescence signal was acquired via the ViewLux plate reader (PerkinElmer) using a clear filter, 2 second exposure and 2x binning settings.

[5] = Panc-1005 Cancer Cell Toxicity qHTS against the NCATS CANVASS Library (AID 1347349); note: nearly all actives have a fitted effect of over 60% in size
How it was run: as §1

[6] = SW1088 Cancer Cell Toxicity qHTS against the NCATS CANVASS Library (AID 1347350); note: nearly all actives have a fitted effect of over 75% in size
How it was run: as §1

[7] = U-118MG Cancer Cell Toxicity qHTS against the NCATS CANVASS Library (AID 1347351)
How it was run: as §1

[8] = COV-362 Cancer Cell Toxicity qHTS against the NCATS CANVASS Library (AID 1347352)
How it was run: (§2)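 1000 cells/well, 4 h pre-incubation 37 °C/5% CO2; 11-pnt titration; 72 h; CellTiter-Glo 15 min RT, luminescence.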

[9] = A2780 Cisplatin Sensitive Ovarian Cancer Cell Toxicity qHTS against the NCATS CANVASS Library (AID 1347353); settings: A2780 ovarian cancer viability, ATPLite luminescence, 72 h; at 46.1 µM (top of the series); note: nearly all actives have a fitted effect of over 60% in size
Source text: Natural products and their derivatives continue to be wellsprings of nascent therapeutic potential. However, many laboratories have limited resources for biological evaluation, leaving their previously isolated or synthesized compounds largely or completely untested. To address this issue, the Canvass library of natural products was assembled (https://tripod.nih.gov/canvass), in collaboration with academic and industry researchers, for quantitative high-throughput screening (qHTS) across a diverse set of cell-based and biochemical assays. The pure (>85% purity by liquid chromatography/mass spectrometry [LC/MS]) Canvass library of 346 natural products were submitted by 45 academic laboratories and companies around the world. We collected pure natural products to circumvent deconvolution and structure elucidation due to time and resource limitations. The library was formatted into 1536-well plates and evaluated in 50 qHTS (in an 11-pnt concentration series) bioassays with broad scope of disease-relevant mechanisms. The resulting data set from 50 different assays was then systematically analyzed to identify overall trends and specific natural products with interesting biological activities. […]
Cancer Cell Toxicity protocol 1. […] Luminescence signal was acquired via the ViewLux plate reader (PerkinElmer) using a clear filter, 2 second exposure and 2x binning settings.

[10] = UWB1.289-WTBRCA1 Cancer Cell Toxicity qHTS against the NCATS CANVASS Library (AID 1347354)
How it was run: as §2

Measured: outcome

O=c1cc(-c2ccccc2)oc2c(O)c(O)ccc12
inactive: [1] | [2]

O=C(O)c1cc(O)c(O)c(O)c1
inactive: all assays above
